This is an account of results in PubChem BioAssay.

Assay [1] concerns Human papillomavirus type 1a protein E7 (residues 44-93). Description: HPV1a E7 fragment binders on microarrays, primary screen, biochemical, small-molecule microarray, residues 44-93, 635 nm fluorescence (AID 1108).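 Note: E7 fragment applied at 1 µg/mL in TBST for 1 h at 4 C; score combines spot fluorescence with its signal to noise ratio.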 Particulars: small-molecule microarray binding, fluorescence 635 nm; higher = more signal.
The nature of assay [2]: modulators of HCV replicon luciferase signal, primary screen, HCV replication inhibitor project, Huh7 cells, luciferase reporter (AID 1109).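 Note: huh7 hepatoma cells harbouring a luciferase neomycin HCV replicon reporter; luciferase luminescence as measure of HCV replicon replication; test concentration not given here.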 The conditions noted are these: 48 h, higher = more signal. (In antiviral work, replicon cells carry a viral genome segment that copies itself.)
Assay [3] concerns the target Left-right determination factor 2 (Homo sapiens) (UniProt O00292). Description: LEFTY2 binders on small-molecule microarrays, primary screen, biochemical, small-molecule microarray, 635 nm fluorescence scan (AID 1110). Particulars: LEFTY2 binding, higher = more signal.
In assay [4] the target is Calmodulin-1 (Homo sapiens) (UniProt P0DP23). As to the kind of experiment: CALM1 binders on microarrays, EGTA buffer, profiling panel, biochemical, small-molecule microarray, Cy5-labelled CALM1 (AID 1111).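 Note: labelled calmodulin applied in Tris saline Tween buffer holding calcium plus EGTA and DTT.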 The conditions noted are these: Cy5-CALM1 binding fluorescence, higher = more signal.
The target is the same in assay [5]. As to the kind of experiment: calcium-bound CALM1 binders on microarrays, profiling panel, artefact control for SMM control-protein annotation, biochemical, small-molecule microarray, Cy5-labelled CALM1, plus calcium (AID 1112).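 Note: score merges spot fluorescence with signal to noise from triplicate slides.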 The conditions noted are these: Cy5-CALM1 binding fluorescence, higher = more signal.
Assay [6] in a line: small-molecule microarray binders of probe aWnt5a, primary screen, biochemical, biotinylated probe, 635/667 nm fluorescence (AID 1113).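 Note: score merges 667 nm fluorescence intensity with signal-to-noise per printed feature.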 The conditions noted are these: higher = more signal.
Assay [7] can be described thus: small-molecule microarray binders of probe aShh, primary screen, biochemical, biotinylated probe, 635/667 nm fluorescence (AID 1114).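 Note: probe is biotin-labelled aShh protein from a stem cell growth factor screen; measures binding of labelled protein to compounds printed on the slide; score merges feature fluorescence at 667 nm with signal-to-noise.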 Particulars: higher = more signal.
A short description of assay [8]: small-molecule microarray binders of probe aNog, primary screen, biochemical, biotinylated probe, 635/667 nm fluorescence (AID 1115).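 Note: probe is biotinylated aNog protein used at 0.15 µg/mL for 1 h at 4 C; z-score combines 667 nm fluorescence of each spot with its signal to noise.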 The conditions noted are these: higher = more signal.
The target in assay [9] is Torsin-1A-interacting protein 1 (Homo sapiens) (UniProt Q5JTV8). As to the kind of experiment: LAP1 binders from COS7 cell lysate, primary screen, small-molecule microarray, 635/667 nm fluorescence (AID 1116). Particulars: COS7-hLAP1 lysate binding, 635 nm fluorescence, higher = more signal.
Chain of Torsin-1A-interacting protein 1 (Homo sapiens) (Q5JTV8 whole entry, looked up): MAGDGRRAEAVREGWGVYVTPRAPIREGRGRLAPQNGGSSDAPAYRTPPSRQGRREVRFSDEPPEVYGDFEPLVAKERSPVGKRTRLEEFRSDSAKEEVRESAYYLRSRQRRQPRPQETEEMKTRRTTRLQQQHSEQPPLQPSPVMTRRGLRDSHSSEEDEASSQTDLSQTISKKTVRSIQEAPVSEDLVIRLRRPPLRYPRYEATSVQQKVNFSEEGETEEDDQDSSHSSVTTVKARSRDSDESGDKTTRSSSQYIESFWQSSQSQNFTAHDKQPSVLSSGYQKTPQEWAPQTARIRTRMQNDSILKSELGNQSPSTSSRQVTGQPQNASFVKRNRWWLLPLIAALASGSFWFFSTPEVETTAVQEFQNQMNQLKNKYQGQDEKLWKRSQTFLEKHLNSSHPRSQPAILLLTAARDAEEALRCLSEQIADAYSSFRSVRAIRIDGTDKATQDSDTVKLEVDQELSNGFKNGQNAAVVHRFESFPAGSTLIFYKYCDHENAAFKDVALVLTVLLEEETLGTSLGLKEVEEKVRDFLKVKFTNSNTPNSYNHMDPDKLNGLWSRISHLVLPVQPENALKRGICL
Assay [10] deals with Alpha-bungarotoxin (Bungarus multicinctus) (UniProt P60615). As to the kind of experiment: alpha-bungarotoxin binders on microarray, profiling panel, artefact control for SMM control protein annotation, biochemical, small-molecule microarray, Alexa647 label, 635/667 nm fluorescence (AID 1117). Particulars: alpha-BTX-A647 binding fluorescence, higher = more signal.
Chain of Alpha-bungarotoxin (Bungarus multicinctus) (P60615 whole entry, looked up): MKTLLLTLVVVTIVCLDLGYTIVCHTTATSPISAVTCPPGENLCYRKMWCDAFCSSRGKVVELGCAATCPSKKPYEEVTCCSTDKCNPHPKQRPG

Chain of Left-right determination factor 2 (Homo sapiens) (O00292 whole entry, looked up): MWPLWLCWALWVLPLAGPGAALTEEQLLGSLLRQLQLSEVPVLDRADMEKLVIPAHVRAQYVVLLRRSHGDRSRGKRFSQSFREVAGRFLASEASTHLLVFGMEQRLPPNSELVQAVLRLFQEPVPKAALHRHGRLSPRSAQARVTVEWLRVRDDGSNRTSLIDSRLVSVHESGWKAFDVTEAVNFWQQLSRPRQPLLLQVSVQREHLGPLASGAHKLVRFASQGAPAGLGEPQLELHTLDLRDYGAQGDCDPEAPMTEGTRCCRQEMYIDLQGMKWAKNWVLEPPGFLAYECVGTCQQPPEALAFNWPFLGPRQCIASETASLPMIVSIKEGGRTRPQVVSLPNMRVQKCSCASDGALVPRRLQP

With `C=COC[C@@H]1CN2[C@@H](CC[C@@H](C)[C@@H]2c2ccc(Br)cc2)C(=O)O1`, the composite z-score in assay [1] is -0.0205; in assay [3], -0.0429; in assay [4], -0.941; in assay [5] it was -1.26; in assay [6], -0.124; in assay [7], 0.0284. The composite z-score in assay [8] is -0.0079; in [9], -0.111; in assay [10], 0.259. The molecule also returned a z-score in assay [2] of -0.0522.
On to `CCOC(=O)NN=C1C[C@@H](O)[C@@H](O)[C@@H]2[C@@H]3C(=O)N(Cc4ccc5c(c4)OCO5)C(=O)[C@@H]3CC[C@H]12`, for which the composite z-score in assay [1] is 0.581; in [3], -0.0985; in assay [4], -0.569; in assay [5], -0.0188; in assay [6], -0.129; in assay [7] it was -0.206. For the same molecule, the composite z-score in [8] is -0.177; in assay [9] it was 1.05; in [10], 0.543. In assay [2], this molecule had a z-score of 0.603.
Take `C[C@@H]1NC(=O)[C@@H](C)COC(=O)[C@H](C)NC(=O)[C@@H](C)COC1=O`: the composite z-score was 1.08 in [1]; 0.737 in assay [3]; -0.152 in [4]; -0.521 in [5]; -0.12 in [6]; -0.243 in assay [7]. In addition, the composite z-score was 0.0209 in [8], -0.143 in assay [9] and 0.144 in [10]. This molecule registered a z-score in assay [2] of 0.0151.
In the case of `C#CCCCON=C1C[C@@H](O)[C@@H](O)[C@@H]2[C@@H]3C(=O)N(c4cccc(Oc5ccccc5)c4)C(=O)[C@@H]3CC[C@H]12`, the composite z-score in assay [1] is -0.578; in assay [3], -0.914; in assay [4], -0.423; in [5] it was 0.361; in assay [6] it was -0.172; in assay [7], -0.138. Also, the composite z-score in [8] was -0.237; in assay [9], 0.441; in assay [10], -0.702. Besides, in assay [2], the z-score came out at 0.18.
Regarding `COC(=O)[C@H](C)NC(=O)CCC1CC(OC(=O)NCc2ccc3c(c2)OCO3)CC2(CCCC(COC(=O)NCC(c3ccccc3)c3ccccc3)O2)O1` (stereo not given in full), the composite z-score in [1] was 1.42; in assay [3], 0.739; in [4] it was 0.869; in assay [5], -0.663; in assay [6] it was -0.0037; in [7], -0.229. Moreover, the composite z-score was -0.11 in assay [8], 0.587 in assay [9] and 1.04 in assay [10]. In assay [2], this molecule displayed a z-score of 0.327.
As to `O=C1CCCC=C1C(CCc1ccccc1)OC(=O)c1ccc(Br)cc1` (stereo not given), the composite z-score in assay [1] was -2.1; in assay [3], 0.572; in assay [4], -1.11; in [5], -0.622; in [6], -0.124; in [7] it was -0.147. Besides, the results for the composite z-score in assay [8], in assay [9] and in assay [10] were -0.348, -0.108 and -0.334, respectively. Besides, the z-score in assay [2] is 1.15.
Regarding `C#CCCCON=C1C[C@@H](O)[C@@H](O)[C@@H]2[C@@H]3C(=O)N(C(C)(C)C)C(=O)[C@@H]3CC[C@H]12`, the composite z-score in assay [1] was -0.149; in [3], -0.0304; in assay [4] it was -0.245; in assay [5], -0.0493; in assay [6] it was 0.0926; in [7], -0.154. In addition, the composite z-score in [8] was -0.0675; in [9], -0.0059; in assay [10], 1.27. This molecule had a z-score in assay [2] of -0.134.
Turning to `CC(C)=CCCC(C)=CCON=C1C[C@@H](O)[C@@H](O)[C@@H]2[C@@H]3C(=O)N(c4ccc(F)cc4F)C(=O)[C@@H]3CC[C@H]12`, the composite z-score in [1] was 1.36; in assay [3], 0.621; in assay [4] it was -0.0184; in assay [5] it was -0.778; in assay [6], -0.124; in assay [7], 0.0668. The composite z-score is -0.379 in assay [8], 0.153 in [9] and 0.39 in assay [10]. In [2], this molecule registered a z-score of 0.19.
Regarding `CCc1cc2c(nc1CC)CCN(CCC(C)=NO[C@H](C)c1cn([C@@H]3COC[C@H]3O)nn1)C2`, the composite z-score in [1] was -0.236; in [3], 0.368; in assay [4], -0.433; in assay [5], -0.931; in assay [6] it was -0.0479; in assay [7] it was 0.0723. The figures for the composite z-score in assay [8], in assay [9] and in [10] were -0.172, 0.651 and 0.173, respectively. In addition, the z-score in [2] is -0.53.
For the molecule `CCCNC(=O)OC[C@H]1O[C@H](CCON=Cc2ccc(C(=O)N3[C@H](c4ccc(C)cc4)[C@@H](C)CC[C@H]3C(=O)OC)cc2)C=C[C@@H]1Oc1ccc(OC)cc1`, the composite z-score was 0.993 in assay [1]; 0.534 in [3]; 0.263 in assay [4]; -0.0711 in [5]; 0.111 in [6]; -0.493 in assay [7]. Moreover, the results for the composite z-score in assay [8], in assay [9] and in assay [10] were -0.0234, 0.943 and 0.497, respectively. In assay [2], this molecule registered a z-score of -1.85.
For `CCOC(=O)CCN1C(=O)[C@H]2[C@H]3[C@H](O)[C@H](O)CC(=NNC(=O)OCc4ccccc4)[C@@H]3CC[C@H]2C1=O`, the composite z-score is 0.582 in assay [1]; 0.929 in assay [3]; 0.634 in assay [4]; -0.0903 in assay [5]; -0.0819 in [6]; -0.0035 in [7]. Moreover, the composite z-score in assay [8] is -0.147; in assay [9], 0.754; in [10], 0.999. In addition, in assay [2], the z-score was -0.582.
With `CCOC(=O)[C@H](CC(C)C)NC(=O)CCC1CC(OC(=O)NCc2ccc3c(c2)OCO3)CC2(CCCC(COC(=O)NCC(c3ccccc3)c3ccccc3)O2)O1` (stereo not given in full), the composite z-score in [1] is 0.506; in assay [3], 0.426; in assay [4] it was -0.378; in [5] it was -0.443; in assay [6] it was -0.169; in assay [7], -0.262. For the same molecule, the results for the composite z-score in assay [8], in assay [9] and in assay [10] were -0.137, 0.126 and 0.443, respectively. Besides, the z-score in [2] is -0.0319.
As to `CCCCC#C[C@@H]1C=C[C@H](Oc2ccc(C(=O)OC)cc2)[C@@H](COC(=O)OCC)O1`, the composite z-score in assay [1] was 0.42; in assay [3] it was 0.494; in assay [4], -0.184; in assay [5], -0.581; in assay [6] it was -0.0735; in [7], -0.2. The figures for the composite z-score in assay [8], in assay [9] and in assay [10] were 0.129, 1.19 and 0.807, respectively. The molecule also returned a z-score in assay [2] of -3.22.
Consider `COc1ccc(COC(=O)NN=C2C[C@@H](O)[C@@H](O)[C@@H]3[C@@H]4C(=O)N(c5cccc(Oc6ccccc6)c5)C(=O)[C@@H]4CC[C@@H]23)cc1`, for which the composite z-score in assay [1] is -0.203; in assay [3] it was -0.0421; in [4], -0.338; in assay [5], 0.0996; in assay [6], -0.0165; in assay [7], -0.117. The composite z-score is -0.0641 in [8], 0.326 in assay [9] and 0.487 in assay [10]. This molecule showed a z-score in assay [2] of -1.98.
On to `COc1ccc(O[C@H]2C=C[C@@H](c3ccccc3)O[C@@H]2CON=C(C)CCC(=O)OC[C@H]2O[C@H](c3ccccc3)C=C[C@@H]2Oc2ccc(OC)cc2)cc1`, for which the composite z-score in [1] was -1.52; in assay [3], -1.08; in assay [4] it was -0.63; in assay [5] it was -0.702; in assay [6], -0.176; in [7], -0.276. The values for the composite z-score in assay [8], in assay [9] and in [10] were 0.646, -1.17 and -0.792, respectively. For the same molecule, in assay [2], the z-score is -1.15.
